# TEAD-YAP block: TEAD-YAP interaction inhibition; HEK-TIYL cells, TEAD-Gal4/YAP UAS-luciferase luminescence; inhibition, % at 9.12 µM; actives 1.4% (n = 640,000); AID 1259422; in the data active = inhibition above about 32%
# GPR151 activ: human GPR151 activation | Q8TDV0 | PathHunter beta-arrestin GPR151 cells, luminescence | activation, % at 11.2 µM | actives 1% (n = 650,000) | AID 1508602; in the data active = activation above about 4.9%
# MITF primary: inhibitors of human MITF; O75030; AlphaScreen MITF homodimerization, bead proximity signal; inhibition, % at 2.6 µM; actives 0.91% (n = 650,000); in the data active = inhibition above about 50%
# Target sequence (O75030 whole entry, looked up): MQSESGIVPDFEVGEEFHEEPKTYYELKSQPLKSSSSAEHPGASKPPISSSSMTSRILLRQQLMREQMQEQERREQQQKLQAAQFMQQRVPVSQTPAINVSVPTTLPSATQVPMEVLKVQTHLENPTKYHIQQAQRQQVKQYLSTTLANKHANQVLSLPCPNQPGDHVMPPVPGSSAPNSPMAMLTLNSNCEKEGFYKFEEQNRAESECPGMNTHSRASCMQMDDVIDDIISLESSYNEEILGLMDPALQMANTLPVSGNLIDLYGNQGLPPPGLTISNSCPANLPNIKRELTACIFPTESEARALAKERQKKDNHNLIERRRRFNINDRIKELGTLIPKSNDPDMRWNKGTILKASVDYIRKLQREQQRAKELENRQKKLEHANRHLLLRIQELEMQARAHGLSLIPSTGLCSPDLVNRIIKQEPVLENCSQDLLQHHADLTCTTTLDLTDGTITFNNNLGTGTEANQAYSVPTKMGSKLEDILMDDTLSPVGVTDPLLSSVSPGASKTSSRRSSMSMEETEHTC
# FBW7 activator: activators of human E3 ligase FBW7; AlphaScreen FBW7–phospho-cyclin E peptide binding, activator screen; normalized activity (activation), % at 26.1 µM; actives 0.13% (n = 650,000); AID 1259310; in the data active = normalized activity above about 1.9%;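 also: purified mutant Fbw7 with reduced substrate affinity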
# A number is an active result; 0 = inactive. This is a sample that favours compounds with a hit; in the whole collection about 3.5% have one here.
SMILES,TEAD-YAP block,GPR151 activ,MITF primary,FBW7 activator
CCc1ccccc1N(CC(=O)NC)S(=O)(=O)c1ccccc1,0,0,0,0
COC(=O)c1ccccc1NC(=O)c1ccc(-c2ccc([N+](=O)[O-])cc2)o1,0,0,0,0
CCc1ccc(N(CC)C(=O)c2coc(=O)c3ccccc23)cc1,0,0,0,0
CCOC(=O)N1CCc2c(sc(NC(=O)c3cccc(Br)c3)c2C#N)C1,41.5,0,0,0
O=C(Nc1ccc(-c2nc3ccccc3s2)cc1)C1CC1,79.3,0,0,0
COc1ccc(-c2cnc3ccc(NCc4ccco4)nn23)c(OC)c1,0,0,0,0
CC(C)(C)c1ccc(/C=N\NC(=O)c2ccccn2)cc1,34.6,0,0,0
O=C(O)CCCN1C(=O)/C(=C\c2ccccn2)SC1=S,87.4,0,0,0
O=C(Cc1cn(-c2ccc(Nc3ccc(N4CCOCC4)cc3)nn2)c2ccccc12)NCc1ccccc1,47.7,0,0,0
Cc1cc(O)cc(O)c1/C=N/NC(=O)c1cc(-c2ccccc2)n[nH]1,33,0,0,0
CC(=O)c1cccc(NC(=O)c2ccc(C)cc2)c1,0,0,0,0
COc1cc(/C=C2\C(=O)ON=C2C)cc(Br)c1O,0,0,81,0
COCCNc1ccc2ncc(-c3cccc(N(C)C)c3)n2n1,0,0,0,0
COc1ccccc1-c1ccc(=O)n(CC(=O)NCc2ccccc2)n1,0,0,0,0
COCCOC(=O)c1[nH]c2c(c1C)C(=O)CC(c1ccccc1Cl)C2 (stereo not drawn),39.9,0,0,0
CCn1cnc2cc(NCc3cc(OC)c(OC)c(OC)c3)ccc21,58,0,0,0
CS(=O)(=O)Nc1cccc(-c2ccnc(Nc3ccc(-n4cncn4)cc3)n2)c1,90.5,0,0,0
CC1=C(C(=O)Nc2cc(C)ccn2)C(c2ccccc2C)C2=C(CCCC2=O)N1 (stereo not drawn),0,0,0,0
COc1cc2ccccc2cc1C(=O)N/N=C/c1cccs1,50,0,0,0
CCOc1ccc(NC(=O)N2CCC(CN3CCCCCC3)CC2)cc1,0,0,0,0
CS/C(N)=C(\C#N)C(c1ccccc1Cl)C(C#N)C(=O)Nc1ccccc1 (stereo not drawn),0,0,0,0
COc1ccc(C(=O)Nn2c(SCC(=O)N3CCCC3)nc3ccccc3c2=O)cc1,78,0,0,0
Cc1cccc(-n2nnnc2Sc2ccc([N+](=O)[O-])c3cnccc23)c1,46,0,0,0
CC(C)c1ccc2oc(-c3ccc(N)cc3)nc2c1,80.3,0,0,0
CCOC(=O)C1CCN(C(=O)/C=C/c2ccccc2)CC1,0,0,0,0
SMILES,TEAD-YAP block,GPR151 activ,MITF primary,FBW7 activator
Cc1csc2nc(-c3ccccc3)cn12,0,0,0,0
COc1ccc(CNC(=O)N2CCC(c3nnc(C4CC4)o3)CC2)cc1,0,0,0,0
CN1CCN(c2ccc(CN3CCS(=O)(=O)CC3)cc2)CC1,0,0,0,0
COc1c(C2=NNC(O)(C(F)(F)F)C2)c(O)c(OC)c2occc12 (stereo not drawn),0,0,0,0
COc1cc(OC)cc(-n2nc(C(=O)NCCc3ccc(OC)c(OC)c3)c3ccccc3c2=O)c1,0,0,0,0
Cc1ccc2c(c1)C(C1C(=O)CC(C)(C)CC1=O)c1ccccc1O2 (stereo not drawn),0,0,0,0
O=[N+]([O-])c1ccc(NC(c2ccco2)c2ccc3cccnc3c2O)cc1 (stereo not drawn),69.8,0,57.6,0
CCOC(=O)N1CCN(C(=O)CSc2nnc(-c3cn(C)nc3OC)n2CC)CC1,0,0,0,0
COc1ccc(S(=O)(=O)Nc2ccc(S(=O)(=O)Nc3cccc(C)c3)cc2)cc1,0,0,0,0
CCc1ccc(OC(=O)c2cccc(C(=O)OC(C)C)n2)cc1,0,0,0,0
CCC(C)(C)n1nnnc1C(c1ccc(O)cc1)N1CCc2ccccc2C1 (stereo not drawn),77,0,0,0
COc1ccc(CN2CCSCC2)c(OC)c1,0,0,0,0
Nc1c(N2CCCC2)cc(O)c2c1C(=O)c1ccccc1C2=O,0,0,77.2,0
COc1cc(C(=O)Nc2ccc3c(c2)oc2ccccc23)cc(OC)c1OC,57,0,0,0
COc1cc(NC(=O)C2CCCN2S(=O)(=O)c2cccc3cccnc23)cc(OC)c1 (stereo not drawn),0,0,0,0
CCSc1ncc(Cl)c(C(=O)N2CCN(c3ccccc3OC)CC2)n1,60.2,0,0,0
Oc1ccc(Nc2nccn3c(-c4ccccc4F)cnc23)cc1,82.9,0,0,0
C/C(=N\NC(=O)COc1ccccc1)c1ccco1,0,0,0,0
COc1ccccc1C(=O)NC(=S)NNC(=O)c1ccccc1C,0,0,0,0
Cc1cnc(Nc2ccncc2)nc1NCc1cccc(C(F)(F)F)c1,45,0,0,0
Cc1cc(C(=O)Nc2ccc(I)c(C)n2)ccc1[N+](=O)[O-],0,0,0,0
O=c1c(Cl)c(NCCO)cnn1C12CC3CC(CC(C3)C1)C2,0,0,0,0
NCCCNCCOCCOc1ccccc1,0,0,0,0
N#Cc1c(/N=C/c2ccc(O)cc2O)sc2c1CCCC2,61.4,0,0,0
Oc1c(CN2CCN(c3cccc(C(F)(F)F)c3)CC2)cc(Cl)c2cccnc12,0,0,0,0
SMILES,TEAD-YAP block,GPR151 activ,MITF primary,FBW7 activator
C/C(N)=C(/C#N)C(=O)CSc1ccc(C)c(C)c1,36,0,0,0
COc1ccc(CNc2nc3ccc(-c4ccncc4)cc3s2)cc1,0,0,0,60
c1cn2c(-c3ccsc3)cnc2c(Nc2ccc3[nH]ccc3c2)n1,55.5,0,0,0
CCOc1ccc(-c2c3cc(O)c(=O)cc-3oc3cc(O)c(O)cc23)cc1,0,0,110.8,0
CCOc1ccc(Br)cc1C(=O)N/N=C/c1cccs1,55,0,0,0
N#Cc1ccc(OCCOCCn2cncn2)cc1,0,0,0,0
CCOC(=O)C(=Cc1cc(OC)c(OC)cc1Br)C(=O)OCC,42.2,0,0,0
CCCCN(c1ccccc1)c1ncnc(N)c1[N+](=O)[O-],0,0,0,0
Cc1nn(-c2ccccc2)c(C)c1/C=N/Nc1cccc(C(=O)O)c1,42,0,0,0
COc1ccc(/C=C2\NC(=S)NC2=O)cc1C,0,0,0,0
O=C(Cc1ccccc1)OCc1ccc(-c2ccc(Br)cc2)o1,0,0,0,0
COc1ccc(CCNC(=O)c2cccc(Nc3ccc(-n4ccnc4)cc3)n2)cc1,49.0,0,0,0
O=S(=O)(NC1CCCC1)c1cccc(-c2nnc(-c3ccccc3)o2)c1,33,0,0,0
